The other results are listed elsewhere or left out. The source made the active and inactive calls. Rule as the data show it: active = activation above about 19%; inactive = the rest. Residues, ends and D or L forms follow the SMILES beside them.
Target: cAMP-dependent protein kinase type II-beta regulatory subunit (Homo sapiens) (UniProt P31323)
Experiment: activators of PKA-R2B holoenzyme, confirmation, biochemical, fluorescence polarization, human (AID 504797)
Conditions: PKA-R2B complex, at 11.4 µM, hits give high values

Sequence of cAMP-dependent protein kinase type II-beta regulatory subunit (Homo sapiens) (P31323 whole entry, looked up): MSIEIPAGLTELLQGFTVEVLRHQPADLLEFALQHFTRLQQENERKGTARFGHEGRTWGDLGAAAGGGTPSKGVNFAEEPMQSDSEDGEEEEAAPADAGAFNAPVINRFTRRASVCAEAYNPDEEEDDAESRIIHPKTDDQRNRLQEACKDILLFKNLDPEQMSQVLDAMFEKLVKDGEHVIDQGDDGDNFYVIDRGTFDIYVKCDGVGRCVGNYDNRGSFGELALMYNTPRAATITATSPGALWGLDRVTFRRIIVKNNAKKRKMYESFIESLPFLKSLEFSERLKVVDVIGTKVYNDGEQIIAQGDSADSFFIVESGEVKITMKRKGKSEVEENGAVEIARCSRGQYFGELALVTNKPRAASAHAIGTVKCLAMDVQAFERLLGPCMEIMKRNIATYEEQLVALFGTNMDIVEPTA

SMILES | activation
O=C(CCCN1C(=O)c2cccc3cccc(c23)C1=O)N1CCN(Cc2ccc3c(c2)OCO3)CC1 | -2.59% (inactive)
CCCC(=O)Nc1ncnc2c1ncn2[C@@H]1O[C@@H]2OP(=O)(O)OC[C@H]2[C@H]1OC(=O)CCC | 36.6% (active)
O=C(CN(C(=O)CCC(=O)Nc1nccs1)c1ccc(F)cc1)NCc1ccc2c(c1)OCO2 | 3.19% (inactive)
COc1ccc([N+](=O)[O-])cc1C1NN=C(c2cccc3ccccc23)S1 (stereo not drawn) | 1.59% (inactive)
O=S(=O)(NCCNS(=O)(=O)c1ccccc1)c1ccccc1 | 4.44% (inactive)
COc1ccc(C/C(C)=N/NC(=O)c2ccncc2)cc1 | 0.21% (inactive)
COc1ccc(CC(NC(C)=O)C(=O)NC2CCN(C(=O)c3ccc(Cl)cc3)CC2)cc1 (stereo not drawn) | 2.1% (inactive)
CC(C)(C)c1nnc(N/N=C/c2ccc(O)cc2)n(N)c1=O | 3.54% (inactive)
CC(C)(C)c1ccc(C(=O)N2CCC(C(=O)N3CCCCC3)CC2)cc1 | -0.14% (inactive)
COc1cccc(Nc2nnc(SCC(=O)N3CC(C)OC(C)C3)s2)c1 (stereo not drawn) | 1.96% (inactive)
O=C(CNC(=O)c1ccccc1)NCC(=O)OCC(=O)c1ccccc1 (HELM PEPTIDE1{[O=C(c1ccccc1)[*:2]].G.G.[O=C(CO[*:1])c1ccccc1]}$$$$V2.0) | 3.61% (inactive)
N#Cc1ccccc1CN1C(=O)S/C(=C/c2cccn2-c2cccc(C(=O)O)c2)C1=O | 19.4% (active)
O=C(O)C1=C(C(=O)O)C2CCC1C2 | -0.5% (inactive)
